Source: PubChem BioAssay
Most compounds without a hit are left out; they make up all but 3.9% or so of the library.
CCHF vOTU inh – CCHFV vOTU protease inhibition | Pep-AMC fluorescence | inhibition, % at 11.5 µM | 370,000 compounds, 0.55% hits; in the data active = inhibition above about 30%; note: 0% = vehicle wells with enzyme and 100% = no enzyme wells
BoNT F protease – blocks Botulinum neurotoxin F light chain protease; 360,000 compounds, 0.22% hits; Multiplex microsphere protease cleavage assay, flow cytometry; AID 588497; inhibition, % at 10 µM; in the data active = inhibition above about 35%, passing the limit was not always enough; inconclusive = no clear call, values can overlap the other calls; note: plate controls were buffer without enzyme for full effect and enzyme alone for no effect
Anthrax LF prot – blocks Bacillus anthracis lethal factor protease | P15917 | multiplex microsphere protease cleavage assay, LF | inhibition, % at 10 µM | 360,000 compounds, 0.12% hits | AID 588501; note: plate controls were buffer without enzyme for full effect and enzyme alone for no effect
Target sequence (P15917 whole entry, looked up): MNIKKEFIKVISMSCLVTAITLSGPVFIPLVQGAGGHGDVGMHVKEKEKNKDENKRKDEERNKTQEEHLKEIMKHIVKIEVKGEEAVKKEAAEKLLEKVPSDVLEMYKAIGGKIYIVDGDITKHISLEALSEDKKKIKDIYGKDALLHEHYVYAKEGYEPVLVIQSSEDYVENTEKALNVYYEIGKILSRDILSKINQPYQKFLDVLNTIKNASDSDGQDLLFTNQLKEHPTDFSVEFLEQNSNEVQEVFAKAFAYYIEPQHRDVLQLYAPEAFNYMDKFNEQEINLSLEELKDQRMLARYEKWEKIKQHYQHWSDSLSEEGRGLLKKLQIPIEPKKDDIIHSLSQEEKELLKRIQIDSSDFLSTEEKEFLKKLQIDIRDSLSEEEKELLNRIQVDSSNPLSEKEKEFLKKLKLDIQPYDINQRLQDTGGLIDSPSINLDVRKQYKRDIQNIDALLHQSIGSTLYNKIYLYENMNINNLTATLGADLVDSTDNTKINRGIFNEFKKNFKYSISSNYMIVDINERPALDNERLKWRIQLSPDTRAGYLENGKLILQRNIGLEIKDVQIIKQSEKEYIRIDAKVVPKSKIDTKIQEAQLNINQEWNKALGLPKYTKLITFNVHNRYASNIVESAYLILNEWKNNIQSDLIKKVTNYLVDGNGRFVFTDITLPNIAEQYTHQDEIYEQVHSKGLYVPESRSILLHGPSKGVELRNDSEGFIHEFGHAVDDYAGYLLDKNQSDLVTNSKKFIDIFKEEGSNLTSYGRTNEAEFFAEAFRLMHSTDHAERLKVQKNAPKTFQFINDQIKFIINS
Bead autofluor – counter-screen for toxin protease inhibitors: compound fluorescence; compound autofluorescence counterscreen, microsphere flow cytometry; hits give high values; fluorescence intensity (test concentration not listed); 360,000 compounds, 3.1% hits; in the data active = fluorescence intensity above about 16000; inconclusive = no clear call, values can overlap the other calls
SARS 3CLpro inh – SARS-CoV 3CLpro protease inhibition; P0C6X7; recombinant SARS-CoV 3CLpro, quenched FRET peptide cleavage; inhibition, % at 6 µM; 290,000 compounds, 0.14% hits; in the data active = inhibition above about 12%
BoNT-A LC inh2 – BoNT A light chain protease inhibition. multiplex microsphere protease substrate cleavage, flow cytometry. inhibition, % at 10 µM. 360,000 compounds, 0.17% hits. AID 588499; note: plate controls were buffer without enzyme for full effect and enzyme alone for no effect
An asterisk follows results filed as active; ? = inconclusive; nt = no result given. Cut-off read from the data, not from the text of the source, unless noted: active = inhibition above about 30%; inconclusive = no clear call, values can overlap the other calls; inactive = below that.

SMILES	CCHF vOTU inh	BoNT F protease	Anthrax LF prot	Bead autofluor	SARS 3CLpro inh	BoNT-A LC inh2
CCC(=O)Nc1ccc(C(=O)CSc2nnc(-c3ccc(O)cc3)n2CC2CCCO2)cc1OC (stereo not given)	16	2	-3	20195*	0	2
Cc1onc(-c2ccccc2)c1C(=O)Nc1nc(-c2cc(F)ccc2F)cs1	-11	-1	-3	20225*	-2	0
CCOC(=O)n1c(SCC(N)=O)nc2ccccc21	8	-17	-2	3304	5	-2
C=CCn1c(SCC(=O)NCc2ccc3c(c2)OCO3)nc2scc(-c3ccc(F)cc3)c2c1=O	3	12	7	6920	3	1
COc1ccc(-n2nc(C(=O)NCC(=O)NCCC3=CCCCC3)c3ccccc3c2=O)cc1OC	3	-10	4	4524	1	-9
Cn1cccc1C(=O)OCC(=O)c1cc2ccccc2o1	2	-3	-5	20874*	0	?
COc1ccc(N(CC(=O)NCc2ccco2)S(=O)(=O)c2ccc(OC)c(OC)c2)cc1	-8	5	-3	22427*	6	?
CC(=NNC(=S)N1CCCCC1)c1cccc(C)n1	-12	30	13	3760	nt	11
CCCC(NS(=O)(=O)c1ccc(Br)cc1)C(=O)O (stereo not given)	-2	-9	4	25446*	-6	-4
Cn1ncc(Cl)c1C(=O)N1CCN(C23CC4CC(CC(C4)C2)C3)CC1	-9	-7	1	4081	-3	0
CC(=O)c1ccc(NC(=O)C2CCCNC2=O)cc1 (stereo not given)	0	-1	-4	21778*	-5	?
COC(=O)c1cc(NC(=O)Nc2cc(OC)ccc2OC)cc(C(=O)OC)c1	4	-2	-2	23932*	0	0
O=C(c1ccc(Cn2c(=S)[nH]c3cc4c(cc3c2=O)OCO4)cc1)N1CCN(c2ncccn2)CC1	nt	nt	nt	nt	2	nt
Clc1ccc(Cn2ccc(-c3ccc4c(c3)OCO4)n2)cc1Cl	8	-2	-1	23441*	4	0
COc1ccc(C(=O)C(Cc2ccccc2)N(C)C)cc1 (stereo not given)	-8	1	-2	16157*	-2	1
CCCCn1c(N)c(N(Cc2ccccc2OC)C(=O)COc2ccccc2C#N)c(=O)[nH]c1=O	6	-2	-1	4117	2	-1
C=C(C)C1CC=C(C)/C(=N/NC(=O)COc2cccc(C)c2)C1 (stereo not given)	4	-8	-3	17668*	4	-3
CC(=O)c1ccc(NC2c3ncccc3C(=O)N2Cc2ccc(F)cc2)cc1 (stereo not given)	4	4	1	21897*	-2	5
Cc1ccc(C(=O)NC(C)c2ccccc2)o1 (stereo not given)	3	3	-5	22061*	-4	2
CCN(CC)c1ccc(/C=N/NC(=O)CNC(=O)/C=C/c2ccco2)cc1	24	0	0	4369	1	2
COCCCNC(=O)c1ccc2c(=O)n(C3CCCC3)c(=S)[nH]c2c1	0	4	-3	18736*	0	4
CCc1nc2ccccc2n1Cc1ccccc1OC	2	-4	-3	2792	3	0
O=C(NCC(c1ccco1)N1CCOCC1)c1ccccc1 (stereo not given)	-12	5	4	6296	nt	0
S=C(c1ccc(-c2ccc(Cl)cc2)o1)N1CCCCC1	-16	2	-2	10094	3	1
CC1=NN(C(=O)Cc2ccccc2)C(O)(c2cccnc2)C1 (stereo not given)	-7	-2	-1	21683*	-8	?
SMILES	CCHF vOTU inh	BoNT F protease	Anthrax LF prot	Bead autofluor	SARS 3CLpro inh	BoNT-A LC inh2
CCCCN(C)c1c(C)nc2ccc(C(=O)NCc3ccc(OC)cc3)cn12	11	9	-8	3806	nt	0
Cc1ccccc1-n1c(=O)cc(N2CCc3ccccc3C2)[nH]c1=O	2	11	-15	19487*	-1	8
COc1ccc(OC)c(-n2c(-c3cccc(C)c3)n[nH]c2=S)c1	4	-3	0	2194	1	0
Cc1ccc(S(=O)(=O)N2CCN(C(=O)/C=C/c3ccccc3)CC2)cc1C	0	-8	-1	?	nt	-2
CC(C)CCNC(=O)C1CCC(CNS(=O)(=O)c2ccc(Cl)cc2)CC1 (stereo not given)	-3	-15	-11	4566	3	-4
CC1CCCC(NC(=O)COC(=O)Cc2ccccc2)C1C (stereo not given)	4	8	-20	17041*	1	7
O=C(NCc1ccco1)c1nn(-c2ccccc2)c(=O)c2ccccc12	8	0	-1	21403*	0	1
COc1ccc(CNc2nc3ccccc3n2CCN2CCCCC2)cc1	-3	0	-2	2732	4	0
O=C(Cc1ccccc1Cl)c1ccccc1	4	9	-2	2877	nt	0
Cc1nc2cc(C(=O)N3CCN(C(=O)C(Cl)Cl)CC3)ccc2n1C1CCCC1	-3	nt	nt	nt	nt	nt
Cn1c(CC(=O)Nc2ccccc2Cl)nnc1SCC(=O)NC1CCCCC1	17	-22	-6	3423	7	-3
O=C(O)c1ccccc1Nc1ccccc1C(=O)O	16	-7	-2	17128*	1	?
COC(=O)c1c[nH]n2c(=O)cc(C)nc12	-14	-4	-3	23157*	1	-1
COCCn1c(C)cc(C(=O)COC(=O)CCS(=O)(=O)c2ccc(C)cc2)c1C	2	-12	-5	6959	nt	-4
CCOCCC(=O)Nc1cc(Cl)ccc1OC	-11	1	-2	22752*	-3	1
CN(CC(=O)Nc1ccc(Cl)c(C(F)(F)F)c1)S(=O)(=O)c1cnc[nH]1	5	-4	2	2954	nt	0
CCOC(=O)c1nn2c(C(F)(F)F)cc(-c3ccc(OC)cc3)nc2c1Br	4	?	-13	3897	0	-4
Cc1ccc(NC(=O)CSC2=C(C#N)C(c3ccc4c(c3)OCO4)CC(=O)N2)cc1C (stereo not given)	nt	4	-7	22137*	-4	2
CC(C)C(=O)Nc1ccc(C(=O)c2ccccc2)cc1	5	0	0	19934*	7	-1
Cc1ccc(NC(=S)NC(=O)c2c(-c3ccccc3Cl)noc2C)cc1	-8	-1	0	22637*	-3	?
C=CCn1c(SCC(=O)O)nc2sc(CC)cc2c1=O	0	3	-8	4544	4	0
O=C(NC(=S)Nc1ccc(N2CCCCC2)cc1)c1ccco1	4	2	-14	20910*	-5	3
O=C1C=C(Nc2ccc(O)cc2)CC(c2ccco2)C1 (stereo not given)	7	-9	-4	23693*	2	?
